Screens deposited in PubChem by several laboratories.
In the library only some 2.3% were active in any assay of this set; here they are far more common.
Bcl-xL primary: inhibitors of human Bcl-xL | Q07817 | 0.7% of 320,000 active | inhibition, % at 10.9 µM | GST-Bcl-xL / FITC-Bim BH3 peptide fluorescence polarization;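 active = inhibition above the mean of all tested compounds plus 3 SD, cutoff set per campaign, cut at about 30% in these data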;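 also: 0% = DMSO wells and 100% = unlabeled Bim-BH3 peptide competitor; inhibitors lower millipolarization by displacing the labeled peptide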
Target sequence (Q07817 whole entry, looked up): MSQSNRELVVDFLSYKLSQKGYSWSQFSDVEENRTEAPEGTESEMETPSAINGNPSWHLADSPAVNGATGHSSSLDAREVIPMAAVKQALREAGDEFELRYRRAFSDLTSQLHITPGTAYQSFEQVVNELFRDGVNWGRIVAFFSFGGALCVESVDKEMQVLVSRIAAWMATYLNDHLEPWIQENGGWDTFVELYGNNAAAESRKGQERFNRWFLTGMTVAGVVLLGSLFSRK
Bim-Mcl-1: disrupts Bim peptide binding to human Mcl-1; Q07820; Bead-based flow cytometry, Bim peptide-Mcl-1 binding; inhibition, % at 10 µM; 0.1% of 190,000 active; AID 1009; in the data active = inhibition above about 40%;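 also: 0% = no compound tracer wells and 100% = peptide blocker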
GLD-1 RNA inh: GLD-1-TGE RNA interaction inhibition (C. elegans) | 0.44% of 320,000 active | inhibition, % at 5.96 µM | Q17339 | purified GLD-1 + fluorescein TGE RNA, fluorescence polarization;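 active = percent inhibition above a per-plate cutoff, the plate mean of test compounds plus 3 SD, cut at about 30% in these data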;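 also: 0% = DMSO wells with GLD-1 and probe and 100% = wells lacking GLD-1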
Target sequence (Q17339 whole entry, looked up): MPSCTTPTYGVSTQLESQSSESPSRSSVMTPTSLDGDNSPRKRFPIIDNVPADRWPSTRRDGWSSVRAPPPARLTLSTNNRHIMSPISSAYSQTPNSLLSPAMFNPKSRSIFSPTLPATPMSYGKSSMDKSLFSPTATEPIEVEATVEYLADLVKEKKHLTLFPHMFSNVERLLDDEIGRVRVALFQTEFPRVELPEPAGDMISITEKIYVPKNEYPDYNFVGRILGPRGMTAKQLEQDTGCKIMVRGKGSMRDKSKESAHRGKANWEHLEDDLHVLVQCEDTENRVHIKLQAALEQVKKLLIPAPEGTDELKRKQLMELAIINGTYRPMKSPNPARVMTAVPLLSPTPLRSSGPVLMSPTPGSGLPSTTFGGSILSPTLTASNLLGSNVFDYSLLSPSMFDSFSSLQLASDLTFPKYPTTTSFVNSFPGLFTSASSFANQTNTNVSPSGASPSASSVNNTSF
Mcl1-Noxa inh: disrupts binding of human Mcl-1 to Noxa peptide; 1.5% of 220,000 active; inhibition, % at 21.7 µM; Q07820; AID 1022; TR-FRET Mcl-1/Noxa peptide binding, 2 h;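 active = compounds that cut the protein-peptide binding signal by more than 50% relative to plate controls in a single-dose test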;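 also: His-tagged Mcl-1 with rhodamine Noxa BH3 peptide and terbium anti-His antibody; 0% = Mcl-1 plus Noxa peptide wells and 100% = peptide-only wells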
Mcl1 Bid PPI: disrupts binding of human Mcl-1 to Bid peptide | Q07820 | TR-FRET Mcl-1/Bid-Dy647 peptide binding, 1536-well | inhibition, % at 21.7 µM | 0.97% of 220,000 active | AID 1021;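 active = compounds that cut the binding signal by more than half at the single screening dose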;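 also: His-tagged Mcl-1 with europium anti-His antibody binding Bid BH3 peptide; 0% = Mcl-1 plus peptide wells and 100% = peptide-only wells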
MCL1-BIM inh: disrupts human MCL1 binding to BIM-BH3 peptide; inhibition, % at 10.9 µM; 0.68% of 320,000 active; Q07820; GST-MCL1 / FITC-Bim-BH3 fluorescence polarization;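 active = inhibition above the mean inhibition of all tested compounds plus 3 SD, set per campaign, cut at about 40% in these data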;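 also: 0% = DMSO wells and 100% = unlabeled Bim-BH3 peptide control; higher means more loss of mP so more displacement of Bim peptide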
Active calls of the source: *; nt = not tested or not shown.

SMILES	Bcl-xL primary	Bim-Mcl-1	GLD-1 RNA inh	Mcl1-Noxa inh	Mcl1 Bid PPI	MCL1-BIM inh
Cc1cc(O)ccc1Nc1nc2ccccc2nc1Nc1ccc(O)cc1C	-1.6	0.0	12.7	67.5*	9.0	-9.3
CCN(CC)CCNC(=O)CCCCn1c(=S)[nH]c2c([nH]c3ccc(OC)cc32)c1=O	14.5	0.0	5.4	61.1*	-58.6	5.4
COc1cc2c(cc1NC(=S)NC(=O)/C=C/c1ccc(OC)c(OC)c1)oc1ccccc12	nt	1.0	nt	47.4	62.2*	nt
CC1CN(Cc2ccccc2Cl)CC(C)O1 (stereo unspecified)	-2.4	-3.0	-2.0	33.3	51.4*	-3.8
Cc1ccc(NC(=O)/C(C#N)=C/c2ccc(C)s2)c(C)c1	48.0*	-2.0	5.6	12.4	-6.8	40.7*
CCN(CC)c1ccc(NC(=O)Nc2cccc(C(C)=O)c2)cc1	13.4	0.0	-0.9	85.5*	-76.4	6.1
CN(C)S(=O)(=O)c1cc(NC(=O)COC(=O)c2ccc3c(c2)OCO3)ccc1Cl	1.4	-4.0	-5.0	11.0	-14.0	0.6
CN(c1ccccc1)S(=O)(=O)c1ccc(C(=O)NCc2ccccc2F)cc1	-2.4	nt	-3.1	nt	nt	-3.6
C=CCN1C(=O)/C(=C2/Sc3ccc(OC)cc3N2C)SC1=Nc1cccc(O)c1	-10.0	-1.0	-2.2	58.0*	54.0*	-8.6
O=C1c2ccccc2C(=O)N1CCSc1ccccc1	2.2	-1.0	3.4	17.2	-22.9	-1.9
O=C(Cn1ncc2c([nH]c3ccccc32)c1=O)Nc1cccnc1	-1.4	nt	-7.1	nt	nt	2.6
O=C1Nc2cc(Cl)cnc2N2CCCC12 (stereo unspecified)	35.7*	1.0	10.0	59.7*	-17.3	43.0*
COc1cc(C(=O)NS(=O)(=O)c2ccccc2C)ccc1Cc1cn(C)c2ccc(NC(=O)OC3CCCC3)cc12	37.3*	0.0	4.0	20.9	4.4	-1.5
Cc1nn(C)cc1S(=O)(=O)N1CCN(Cc2ccccc2Cl)CC1	4.9	9.0	8.2	20.5	-49.6	7.6
CSCC[C@H](NC(=O)C(C)(C)Oc1ccc(Cl)cc1)c1nc2ccccc2[nH]1	7.1	-5.0	-1.1	-5.7	-65.4	-11.1
COCCCNC1=C(Cl)C(=O)c2ccccc2C1=O	-0.1	nt	2.9	25.1	-40.9	-1.6
O=C(O)C/C(=C\c1cccc(NC(=O)c2ccccc2Cl)c1)c1nc2ccccc2s1	-7.9	nt	5.2	65.1*	-20.0	-7.0
CCN(CC)c1ccc2cc(-c3nc4ccccc4n3C)c(=O)oc2c1	27.1	3.0	-59.4	0.7	0.9	-5.9
CCN(CC)C(=O)CSc1ncnc2sccc12	-9.0	-6.0	-1.0	-12.7	0.3	-35.4
CCOC(=O)c1sc(N2C(=O)C(O)=C(C(=O)c3ccco3)C2c2ccc([N+](=O)[O-])cc2)nc1C (stereo unspecified)	5.6	nt	-2.5	nt	nt	4.8
O=C(CN1CCCCC1)Nc1nnc(-c2ccc([N+](=O)[O-])cc2)s1	6.4	-2.0	-3.5	69.3*	-21.6	7.7
CCOC(=O)C1(CCCc2ccccc2)CCN(C(=O)COC)CC1	4.1	nt	1.7	-8.5	-7.5	7.7
COc1cc2c(cc1NC(=O)CSc1ccccc1)oc1ccccc12	4.0	5.0	0.3	7.1	-5.7	4.0
CN(Cc1cccc(F)c1)C(=O)c1ccc2c(=O)n3c(nc2c1)CCC3	2.1	nt	7.1	nt	nt	0.2
CC(C)C(=O)NC(c1cccs1)c1cc([N+](=O)[O-])c2cccnc2c1O (stereo unspecified)	5.1	-7.0	-2.6	63.2*	55.2*	1.7
SMILES	Bcl-xL primary	Bim-Mcl-1	GLD-1 RNA inh	Mcl1-Noxa inh	Mcl1 Bid PPI	MCL1-BIM inh
CCOC(=O)C1CCN(CC(=O)N2C(C)CCCC2C)CC1 (stereo unspecified)	-1.5	-1.0	3.7	29.9	64.8*	-4.0
COc1ccc(CCNc2nc(-c3ccncc3)cs2)cc1OC	0.9	nt	-4.6	-0.2	-10.6	-1.3
CN(Cc1cnccn1)C(=O)CC1C(=O)NCCN1Cc1cccc(F)c1 (stereo unspecified)	12.8	nt	6.8	nt	nt	19.1
CCCSc1nsc(NC(=O)C(c2ccccc2)c2ccccc2)n1	2.3	-1.0	-1.5	15.9	-13.5	5.3
Cc1ccc(Nc2nc3ccccc3s2)c(C)c1	2.6	0.0	7.9	26.5	-1.8	0.9
O=C1NN(c2ccccc2)C(=O)/C1=C/c1ccc(Sc2cccc3ccccc23)o1	7.0	-3.0	3.5	50.6*	-40.6	12.9
O=c1nc2s/c(=C\c3ccc(-c4ccccc4[N+](=O)[O-])o3)c(=O)n2nc1-c1ccccc1	nt	3.0	nt	96.3*	-36.2	nt
NC(=O)C1(N2CCCCC2)CCN(C(=O)CSc2nc3ccccc3[nH]2)CC1	2.8	-2.0	5.1	13.0	-25.1	8.0
CCOc1ccc2nc(N3C(=O)/C(=C/c4ccc(Cl)cc4)NC3=S)sc2c1	nt	-5.0	nt	86.2*	93.0*	nt
c1ccc(-c2cn3nc(-c4ccccc4)cnc3n2)cc1	2.8	-4.0	3.3	9.1	5.5	4.2
CC1=C(C(=O)OCC(C)C)C(c2ccsc2)NC(=O)N1 (stereo unspecified)	-3.0	-3.0	5.2	78.6*	-4.9	-5.9
O=C(O)c1ccc(Nc2nc(-c3cccnc3)cs2)cc1O	14.9	nt	4.6	nt	nt	18.4
CCOC(=O)c1ccc(S(=O)(=O)NCC(c2ccc(N(C)C)cc2)c2c[nH]c3ccccc23)cc1 (stereo unspecified)	8.8	-2.0	4.9	14.8	-22.6	11.7
Cc1ccc(C(=O)N2N=C(c3ccc(Br)cc3)CC2c2ccccc2O)cc1 (stereo unspecified)	6.0	nt	7.2	nt	nt	4.3
COc1cc(/C=N/NC(=O)c2ccc(COc3cc(C)ccc3C(C)C)cc2)cc(OC)c1O	-0.8	-5.0	0.8	51.1*	-42.8	7.4
COc1ccc(NC(=O)C(NC(=O)c2ccc(=O)[nH]c2)c2ccc(C)cc2)cc1 (stereo unspecified)	-3.0	1.0	-1.3	12.3	-19.6	-4.5
Clc1ccc2c(N/N=C/c3ccccc3Br)ccnc2c1	6.3	0.0	6.2	58.0*	63.2*	7.8
O=C(Nc1cccc(NC(=O)c2cccs2)c1)c1ccc(Br)cc1	3.7	nt	2.7	nt	nt	-0.1
Cc1cccc(NC(=O)CSc2nc(COc3ccccc3)nc3ccccc23)c1C	4.0	-3.0	-0.5	-4.4	33.0	5.8
COC(=O)c1cc(NC(=O)CSc2nncn2C)cc(C(=O)OC)c1	1.9	-3.0	1.1	9.5	14.1	1.9
Cc1cc(N(CCO)CCO)ccc1C(c1ccc(N(CCO)CCO)cc1C)c1ccccc1Cl	10.9	1.0	6.8	101.5*	57.2*	23.4
COc1cccc(CNC(=O)C(NS(=O)(=O)c2ccc3c(c2)CCN3C(C)=O)C(C)C)c1 (stereo unspecified)	-0.7	nt	6.0	nt	nt	-5.3
CCC(C)(C)n1nnnc1C(c1ccc(O)c(OC)c1)N1CCN(c2nc3ccccc3s2)CC1 (stereo unspecified)	9.6	-2.0	-0.5	67.5*	12.7	8.1
Cc1cccc(-c2noc(CCCC(=O)N3CCOCC3)n2)c1	-3.8	2.0	3.0	10.1	1.3	-2.8
CNC(=S)Nc1cc(C)ccc1OC(F)F	4.1	-4.0	6.9	37.3	97.9*	2.0
CCOC(=O)C1C(c2ccc(O)c(O)c2)NC(=S)NC1(O)C(F)(F)F (stereo unspecified)	9.3	-11.0	6.5	-0.2	-57.2	9.4
Cc1ccc(-c2cc(-c3ccc(F)cc3)nc(N)c2C#N)o1	6.2	0.0	-0.3	49.2	37.6	-4.2
